# NPC1 promoter act – activates the NPC1 promoter; Huh7 NPC1 promoter luciferase reporter, 24 h; Potency, µM (top dose mostly 9.22 µM), for the others: top-dose activation, hits mostly activators; actives 2.4% (n = 320,000); AID 485313; note: % of control where 0% means no effect; nearly all actives have a fitted effect of over 60% in size
#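 Luminescence from an NPC1 promoter-driven luciferase reporter in stably transfected Huh7 cells was measured after 24 h compound treatment at 37 °C, followed by 10 min ambient incubation with luciferase detection reagent.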
# FLuc modulator – inhibits or activates purified firefly luciferase, miR-21 counter-screen; purified FLuc, Km substrates, luminescence inhibition; P08659; AID 588342; actives 6.9% (n = 360,000); Potency, µM (series often up to 57.5 µM), for the others: top-dose activity change, negative = inhibition, usual class: inhibitors;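 note: plate controls were vehicle for no effect and reference inhibitor for full effect; nearly all actives have a fitted effect of over 55% in size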
# Target sequence (P08659 whole entry, looked up): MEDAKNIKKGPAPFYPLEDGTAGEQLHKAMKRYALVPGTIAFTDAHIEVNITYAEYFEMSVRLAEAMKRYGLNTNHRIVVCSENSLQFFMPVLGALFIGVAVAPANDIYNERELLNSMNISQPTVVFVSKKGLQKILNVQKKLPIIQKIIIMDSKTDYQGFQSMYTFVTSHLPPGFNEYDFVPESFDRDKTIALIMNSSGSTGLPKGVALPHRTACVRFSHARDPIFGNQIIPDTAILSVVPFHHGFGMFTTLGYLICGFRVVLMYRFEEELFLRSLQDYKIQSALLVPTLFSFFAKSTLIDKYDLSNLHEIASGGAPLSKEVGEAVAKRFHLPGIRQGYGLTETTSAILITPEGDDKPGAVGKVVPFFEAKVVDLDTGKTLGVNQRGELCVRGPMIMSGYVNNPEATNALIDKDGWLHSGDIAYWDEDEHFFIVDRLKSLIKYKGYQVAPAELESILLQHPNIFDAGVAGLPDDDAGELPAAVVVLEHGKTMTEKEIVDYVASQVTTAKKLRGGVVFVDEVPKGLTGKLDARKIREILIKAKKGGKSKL
#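 Purified P. pyralis luciferase (10nM final) with 10uM D-luciferin and 10uM ATP (Km levels) in 50mM Tris acetate pH 7.5, 10mM Mg acetate, 0.01% Tween-20, 0.05% BSA; qHTS 6-point titration, ~60 µM downward; luminescence read.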
# ELG1 repair inh – blocks ELG1-dependent DNA repair in HEK293T cells; HEK293T ELG1-luciferase reporter, luminescence, 16 h; DNA damage induced by 5-fluorouridine; Potency, µM (series often up to 46.1 µM), for inactives: at the top dose activity change, negative = inhibition, hits mostly inhibitors; actives 2.3% (n = 330,000); note: % is set by controls: 0 for no effect and ±100 for the full control effect; nearly all actives have a fitted effect of over 55% in size
#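 Step one: seed 2,000 cells per well. Step two: pin-transfer compound or DMSO alongside 5-fluorouridine. Step three: incubate 16 hr, 37 °C, 5% CO2. Step four: add ONE-Glo, wait 30 min, read luminescence.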
# ELG1 genotox – genotoxicity induction in ELG1-luciferase HEK293T cells; Potency, µM (series often up to 46 µM), inactives show at the highest dose activity change, positive = activation, usual class: activators; HEK293T ELG1-luciferase reporter, luminescence, 16 h; AID 504466; actives 1.3% (n = 330,000); note: % of control where 0% means no effect; nearly all actives have a fitted effect of over 60% in size
#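 After overnight (16 hr) compound treatment at 37 °C, ELG1-luciferase HEK293T cells were lysed with ONE-Glo; luminescence quantified 30 min later at room temperature.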
# SMN2 splice enh – increases expression of the SMN2 splice variant. HEK293 SMN2-luciferase splicing reporter, luminescence, 30-36 h. Potency, µM (doses to about 46.1 µM), without a hit: at the top dose activity change, positive = activation, hits mostly activators. actives 2.8% (n = 210,000). AID 1458; note: % of control where 0% means no effect; nearly all actives have a fitted effect of over 55% in size
#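 qHTS luciferase splicing reporter: luminescence rises when SMN2 exon 7 is included in transfected HEK293 cells. Compound exposure lasted 30-36 h at 37C, with 4.5 mM final sodium butyrate as control, followed by a ONE-Glo read.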
# Rab9 prom act – activates the Rab9 promoter; AID 485297; actives 2.8% (n = 320,000); Huh7 Rab9 promoter-luciferase reporter, luminescence, 24 h; Potency, µM (doses to about 9.22 µM), for the others: at the highest dose activation, negative = inhibition, actives largely listed as activators; note: % of control where 0% means no effect; nearly all actives have a fitted effect of over 60% in size
#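 Huh7 cells stably carrying Rab9 promoter–luciferase reporter, plated 1500 cells/well, compound added after 2 h and incubated 24 h at 37 °C; luciferase luminescence then read after 10 min with detection reagent.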
# * = called active by the depositor; ? = inconclusive; · = not tested or not shown; [ ] = remark or other dose. Compounds with a hit are over-represented: about 9.2% of the library has one in this group of screens. Calls come from the whole dose curve; as a rule, active = well fitted curve in the direction sought with a large enough effect; inconclusive = small, poorly fitted or top-dose-only effect, or another doubt; inactive = no such curve, though single readings can be large; an effect the other way counts as inactive or inconclusive. Potency is the fitted concentration of half-maximal effect.
SMILES,NPC1 promoter act,FLuc modulator,ELG1 repair inh,ELG1 genotox,SMN2 splice enh,Rab9 prom act
CC12CCC(=O)N1C(C(=O)N1CCN(c3ccc([N+](=O)[O-])cc3)CC1)CS2 (stereo not given),·,·,?,-10%,·,·
O=C(Nc1cnc2ccccc2c1)c1cccnc1,3.2µM*,11µM*,?,4.6µM*,13µM*,2.2µM*
CCCCn1c(N)c(N(CC)C(=O)c2cc(CC)c(C)s2)c(=O)[nH]c1=O,-3%,0%,12%,-1%,·,-6%
CCOC(=O)c1c(C)[nH]c(C(=O)NNC(=O)c2ccc(Br)cc2)c1C,16%,?,?,7%,·,30%
Cc1ccc(NC(=O)c2c(NC(=O)C(F)(F)F)sc3c2CCCCC3)cc1,·,11µM*,·,·,-43%,·
N#CCC(=O)c1sccc1-n1cccc1,-6%,?,3%,2%,·,-4%
CCOc1cccc(/C=C/C(=O)O)c1,-1%,-4%,?,0%,-51%,0%
Cc1csc2nc(CN3CCN(CC(=O)N(C)C)CC3)cc(=O)n12,0%,3%,5%,1%,·,-2%
O=C(CSc1ncnc2ccccc12)c1ccco1,3.2µM*,3µM*,?,?,·,3.2µM*
COc1ccc(C(=O)O/N=C(\C)c2cnccn2)cc1,0%,11µM*,11%,2%,7%,-1%
N=c1c(C(=O)NCCc2ccccc2)cc2c(=O)n3ccccc3nc2n1Cc1ccco1,-9%,-1%,21µM*,-14%,·,-6%
N#Cc1ccccc1-c1csc(N2CCC(C(N)=O)CC2)n1,·,-19%,·,·,·,·
c1csc(CSc2nnc3sc4ccccc4n23)c1,?,17µM*,?,?,14µM*,3.2µM*
COc1ccc(C)cc1-n1nnnc1SCc1cc(=O)n2cc(C)ccc2n1,-11%,1%,18µM*,-8%,-55%,-26%
CCCn1c(=S)[nH]c2ccccc2c1=O,-9%,13µM*,0%,-2%,2%,-10%
N/C(=N\OC(=O)c1ccc2ccccc2c1)c1ccccn1,?,0.15µM*,?,0.58µM*,?,?
Cn1cc(CN2CCC(Oc3ccc(C(=O)N4CCCC4)cc3)CC2)cn1,-7%,1%,1%,-2%,·,-2%
CC1CCC(NC(=O)CNC(=O)c2cccs2)CC1 (stereo not given),?,?,?,?,·,4µM*
CCn1c(CNC(=O)COc2ccc(C(C)C)cc2)nnc1SCC(=O)Nc1cc(F)ccc1C,-2%,-17%,?,-8%,-25%,0%
O=C(Nc1ccc2c(c1)OCO2)c1ccc2nc[nH]c2c1,?,21µM*,?,16µM*,?,3.5µM*
COc1ccc(OC)c2nc(-c3ccc4c(c3)OCO4)ccc12,1.4µM*,1.9µM*,?,4.6µM*,·,1.4µM*
O=c1c(-c2nc3ccccc3s2)cccn1Cc1ccccc1,1.8µM*,2.7µM*,?,7.3µM*,?,2.2µM*
CCn1c(Cc2ccccc2)nnc1SCC(=O)Nc1ccc2c(c1)OCO2,?,-1%,-1%,-1%,-13%,-5%
c1ccc(CNc2nc(-c3ccccn3)nc3ccccc23)cc1,-44%,-15%,-8%,-4%,·,-2%[1.84 µM]
Cc1ccc(S(=O)(=O)CCC(=O)Nc2ccc3nc(C)sc3c2)cc1,-4%,5%,-1%,-1%,-23%,-4%
Cc1ccc(S(=O)(=O)N2CCN(C(=O)COC(=O)c3cccc(Cl)c3)CC2)c(C)c1,0%,-1%,-1%,-2%,·,-3%

# Screening results as filed in PubChem.
